The source of these data is PubChem BioAssay.

Each structure is given as a SMILES string. Activity calls are given as the source filed them. Unless noted, the rule behind the calls is not given here.

Test [1] can be described thus: compounds binding Alexa647 anti-His antibody – biochemical, small-molecule microarray, 635 nm fluorescence, artefact control for SMM control protein annotation, primary screen (AID 1128).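 Note: score merges feature fluorescence with signal-to-noise for each printed compound spot.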 The conditions noted are these: higher = more signal.
Test [2] deals with Human papillomavirus type 1a E7 protein (residues 1-88). Kind of test: HPV1a E7 small-molecule binders, primary screen, biochemical, small-molecule microarray, residues 1-88, 635 nm (AID 1129). The settings on record: small-molecule microarray binding, fluorescence 635 nm; higher = more signal.
Test [3] deals with Focal adhesion kinase 1 (Homo sapiens) (UniProt Q05397). Kind of test: PTK2 protein binding on printed compound slides – biochemical, small-molecule microarray, 635/667 nm fluorescence, BSA, DTT, primary screen (AID 1130).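 Note: composite of spot emission at 667 nm and signal to noise over triplicate slides.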 The settings on record: 635 nm fluorescence, higher = more signal.
In test [4] the test system is Fibrinogen (Alexa647-labelled). Kind of test: Alexa647-fibrinogen binding to printed small molecules – biochemical, small-molecule microarray, 635/667 nm fluorescence, artefact control for SMM control-protein annotation, profiling panel (AID 1131).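 Note: z-score merges 667 nm fluorescence with per-spot signal-to-noise over triplicate slides.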 The conditions noted are these: fibrinogen-A647 binding fluorescence, higher = more signal.
In test [5] the target is Follistatin (Homo sapiens) (UniProt P19883). As to the kind of experiment: FST protein binding to printed compounds – biochemical, small-molecule microarray, 635/667 nm fluorescence, primary screen (AID 1132). The settings on record: 635 nm fluorescence, higher = more signal.
Test [6] deals with Fibroblast growth factor 2 (Homo sapiens) (UniProt P09038). Kind of test: basic fibroblast growth factor binding to printed compounds – biochemical, small-molecule microarray, 635/667 nm fluorescence, primary screen (AID 1133). The conditions noted are these: FGF2, fluorescence 635/667, higher = more signal.
Test [7] is described as follows: JC-1 mitochondrial potential readout, lung cancer cells – cell-based, A549, JC-1 fluorescence, basal, 24 h, 100 nL, profiling panel (AID 1138).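 Note: A549 lung adenocarcinoma cells under basal conditions with no added stimulus; test concentration not given here.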 The conditions noted are these: higher = more signal.
Another test concerns Lefty1. Kind of test: Lefty1 protein binding to printed compounds – biochemical, small-molecule microarray, 635/667 nm fluorescence, primary screen (AID 1139). The settings on record: fluorescence 635/667, higher = more signal.
For test [8], the system named is wheat germ agglutinin (Triticum aestivum), Alexa647-labelled. Kind of test: Alexa647-WGA lectin binding to printed small molecules – biochemical, small-molecule microarray, 635/667 nm fluorescence, artefact control for SMM control-protein annotation, profiling panel (AID 1140).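 Note: score merges 667 nm feature emission with signal to noise over triplicate slides.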 The conditions noted are these: WGA-A647 binding, 635 nm fluorescence, higher = more signal.

The target of test [9] is Luciferin 4-monooxygenase (Photinus pyralis) (UniProt P08659). Kind of test: inhibition of purified Photinus pyralis luciferase – biochemical, luminescence, purified enzyme, 2006 set, primary screen (AID 1141).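 Note: cell-free assay with purified firefly luciferase at 100 ng per well in PBS; test concentration not given here.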 The conditions noted are these: purified firefly luciferase, SteadyGlo luminescence, 30 min; higher = more signal, called active from +8 up or from −8 down.
The test system of test [10] is Wnt5a (protein binding on small-molecule microarray). As to the kind of experiment: small molecules binding Wnt5a protein – biophysical, small-molecule microarray, 635/667 nm fluorescence, primary screen (AID 1142).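 Note: fluorescence read at 667 nm with signal to noise per printed feature.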 The settings on record: 635 nm fluorescence, higher = more signal.
Test [11] in a line: ATP-based viability of Huh7 replicon cells – cell-based, CellTiter-Glo luminescence, basal, 48 h, cytotoxicity control for HCV replication inhibitor project, primary screen (AID 1143).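 Note: Huh7 hepatoma cells carrying a hepatitis C replication reporter with no stimulus; test concentration not given here.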 The conditions noted are these: higher = more signal, called active from +8 up or from −8 down. A general note: A replicon is a self-replicating genome or part of one, used to study replication in cells.

Test [12] in a line: Pseudomonas biofilm growth suppression – PAO1 strain, BacTiter-Glo luminescence, LB-PBS, primary screen (AID 1144). The conditions noted are these: P. aeruginosa PAO1 biofilm, 12 h, higher = more signal.
Test [13] in a line: basal CRE-LacZ reporter activity in PC12 – cell-based, unstimulated, primary screen (AID 1145). The conditions noted are these: no forskolin, luminescence, 4.5 h, higher = more signal, called active from +8 up or from −8 down.
Test [14] in a line: forskolin-driven CRE-LacZ activity in PC12 – cell-based, CRE-LacZ reporter, forskolin-stimulated, primary screen (AID 1146).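 Note: PC12 cells with 6xCRE LacZ reporter stimulated by forskolin 10 µM; beta-galactosidase reporter signal reflecting CREB driven transcription.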 The conditions noted are these: luminescence, 4.5 h, higher = more signal, called active from +8 up or from −8 down.
Test [15] deals with Streptavidin (Streptomyces avidinii) (UniProt P22629). Kind of test: compounds binding control protein streptavidin – biophysical, small-molecule microarray, 635/667 nm fluorescence, artefact control for SMM compound annotation, primary screen (AID 1147).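 Note: signal reflects streptavidin binding to arrayed compounds as a control protein.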 The settings on record: higher = more signal.
A short description of test [16]: probe aInhba binding on compound microarray – biochemical, small-molecule microarray, 635/667 nm fluorescence, primary screen (AID 1148).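 Note: score merges 667nm spot fluorescence with signal-to-noise for antibody binding to printed compounds.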 The conditions noted are these: higher = more signal.
For test [17], the target named is Torsin-1A (Homo sapiens) (UniProt O14656). As to the kind of experiment: TOR1A wild-type binding on microarray – cell lysate, small-molecule microarray, lysate, 635/667 nm, primary screen (AID 1149). The conditions noted are these: COS7 hTOR1A-WT lysate, 635 nm fluorescence, higher = more signal.
Test [18] shares this target. Kind of test: torsin A mutant lysate binding on microarrays – cell lysate, small-molecule microarray, COS7 lysate, 635/667 nm fluorescence, primary screen (AID 1150).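 Note: score pools 667 nm emission and signal to noise measuring lysate protein binding.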 The settings on record: COS7 hTOR1A mutant lysate, 635 nm fluorescence, higher = more signal.
Test [19] concerns Sonic hedgehog protein (Shh). As to the kind of experiment: Sonic hedgehog microarray binding compounds – biochemical, small-molecule microarray, 635/667 nm fluorescence, primary screen (AID 1151).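 Note: Shh protein binding to compounds spotted on small-molecule microarray slides; score combines spot fluorescence intensity with signal-to-noise across triplicate slides.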 The conditions noted are these: 635 nm fluorescence, higher = more signal.

Sequence of Follistatin (Homo sapiens) (P19883 whole entry, looked up): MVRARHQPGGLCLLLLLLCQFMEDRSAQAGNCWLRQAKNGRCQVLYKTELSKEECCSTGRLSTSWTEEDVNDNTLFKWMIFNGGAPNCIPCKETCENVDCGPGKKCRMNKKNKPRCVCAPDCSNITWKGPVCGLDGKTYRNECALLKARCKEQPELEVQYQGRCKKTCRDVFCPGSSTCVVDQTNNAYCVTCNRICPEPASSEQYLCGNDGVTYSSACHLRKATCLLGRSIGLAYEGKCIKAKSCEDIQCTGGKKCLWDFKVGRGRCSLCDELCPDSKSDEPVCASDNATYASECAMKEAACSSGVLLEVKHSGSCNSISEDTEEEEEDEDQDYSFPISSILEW
Sequence of Torsin-1A (Homo sapiens) (O14656 whole entry, looked up): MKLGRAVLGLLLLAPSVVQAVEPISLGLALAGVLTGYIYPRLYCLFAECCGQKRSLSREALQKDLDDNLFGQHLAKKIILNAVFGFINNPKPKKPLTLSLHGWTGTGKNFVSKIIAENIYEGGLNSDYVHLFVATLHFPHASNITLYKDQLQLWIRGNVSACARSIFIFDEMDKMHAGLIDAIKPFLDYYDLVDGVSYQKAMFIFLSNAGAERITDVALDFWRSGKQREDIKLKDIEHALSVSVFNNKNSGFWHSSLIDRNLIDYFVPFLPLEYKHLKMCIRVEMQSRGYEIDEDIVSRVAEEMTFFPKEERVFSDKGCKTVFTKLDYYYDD
Sequence of Streptavidin (Streptomyces avidinii) (P22629 whole entry, looked up): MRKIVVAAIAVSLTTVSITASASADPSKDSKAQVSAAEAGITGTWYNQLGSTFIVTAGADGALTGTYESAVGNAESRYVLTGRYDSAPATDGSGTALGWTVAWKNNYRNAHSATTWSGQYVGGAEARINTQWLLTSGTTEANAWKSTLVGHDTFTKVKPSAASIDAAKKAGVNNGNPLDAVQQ
Sequence of Fibroblast growth factor 2 (Homo sapiens) (P09038 whole entry, looked up): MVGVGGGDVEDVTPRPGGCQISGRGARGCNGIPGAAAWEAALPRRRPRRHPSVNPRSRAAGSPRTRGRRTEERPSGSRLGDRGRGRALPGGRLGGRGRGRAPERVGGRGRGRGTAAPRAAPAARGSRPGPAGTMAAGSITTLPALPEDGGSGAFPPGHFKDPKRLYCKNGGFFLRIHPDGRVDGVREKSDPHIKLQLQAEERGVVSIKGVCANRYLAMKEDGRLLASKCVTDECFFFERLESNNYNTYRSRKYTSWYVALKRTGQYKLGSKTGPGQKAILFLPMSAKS
Sequence of Luciferin 4-monooxygenase (Photinus pyralis) (P08659 whole entry, looked up): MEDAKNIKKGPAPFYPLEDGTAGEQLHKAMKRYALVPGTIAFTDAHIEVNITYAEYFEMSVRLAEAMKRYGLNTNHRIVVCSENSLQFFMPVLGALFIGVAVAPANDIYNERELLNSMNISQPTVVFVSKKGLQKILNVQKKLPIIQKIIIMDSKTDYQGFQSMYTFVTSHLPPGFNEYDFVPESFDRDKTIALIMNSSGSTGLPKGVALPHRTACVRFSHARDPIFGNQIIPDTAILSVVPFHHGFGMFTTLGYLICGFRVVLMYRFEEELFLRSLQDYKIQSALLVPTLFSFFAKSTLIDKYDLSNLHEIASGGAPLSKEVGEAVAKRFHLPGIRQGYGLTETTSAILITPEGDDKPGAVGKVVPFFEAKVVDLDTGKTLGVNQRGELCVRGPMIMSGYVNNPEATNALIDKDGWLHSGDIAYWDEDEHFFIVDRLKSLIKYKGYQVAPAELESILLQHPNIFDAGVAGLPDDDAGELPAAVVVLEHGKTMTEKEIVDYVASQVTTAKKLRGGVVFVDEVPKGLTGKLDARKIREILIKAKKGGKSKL
Sequence of Focal adhesion kinase 1 (Homo sapiens) (Q05397 whole entry, looked up): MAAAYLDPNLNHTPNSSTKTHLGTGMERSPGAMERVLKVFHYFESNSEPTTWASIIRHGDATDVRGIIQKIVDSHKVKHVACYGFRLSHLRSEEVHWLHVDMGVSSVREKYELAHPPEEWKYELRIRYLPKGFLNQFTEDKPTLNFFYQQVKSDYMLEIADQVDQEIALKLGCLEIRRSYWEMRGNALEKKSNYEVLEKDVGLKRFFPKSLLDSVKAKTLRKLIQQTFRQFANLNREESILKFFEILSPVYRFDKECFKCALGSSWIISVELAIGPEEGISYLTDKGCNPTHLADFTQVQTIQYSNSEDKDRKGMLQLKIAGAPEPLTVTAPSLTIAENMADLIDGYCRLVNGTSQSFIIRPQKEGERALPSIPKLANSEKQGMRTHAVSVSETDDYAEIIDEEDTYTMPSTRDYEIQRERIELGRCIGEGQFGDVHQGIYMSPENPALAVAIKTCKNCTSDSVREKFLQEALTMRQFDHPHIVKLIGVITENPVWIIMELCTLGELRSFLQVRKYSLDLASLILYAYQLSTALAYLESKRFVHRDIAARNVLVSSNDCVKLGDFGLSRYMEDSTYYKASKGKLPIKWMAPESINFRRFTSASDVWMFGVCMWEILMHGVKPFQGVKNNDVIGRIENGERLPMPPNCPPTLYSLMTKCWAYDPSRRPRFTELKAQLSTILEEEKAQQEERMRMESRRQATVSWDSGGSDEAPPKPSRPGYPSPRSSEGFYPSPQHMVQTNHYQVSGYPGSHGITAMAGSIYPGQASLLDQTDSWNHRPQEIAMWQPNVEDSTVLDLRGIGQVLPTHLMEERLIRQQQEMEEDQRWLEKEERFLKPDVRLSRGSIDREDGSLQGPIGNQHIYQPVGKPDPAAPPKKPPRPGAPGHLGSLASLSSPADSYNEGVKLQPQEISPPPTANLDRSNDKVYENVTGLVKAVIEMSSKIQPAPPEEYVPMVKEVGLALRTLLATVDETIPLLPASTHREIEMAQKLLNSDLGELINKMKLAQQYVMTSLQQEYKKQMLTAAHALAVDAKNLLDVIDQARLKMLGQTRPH

Take `Cc1ccc(S[C@]2(C(=O)NC3CC3)CC(=O)N(C3Cc4ccccc4C3)[C@@H]2c2ccc(CO)cc2)cc1`: the composite z-score in [1] was -0.172; in [2] it was 0.445; in [3], 0.0342; in [4], -0.424; in test [5], -0.584; in [6], -0.3. For the same compound, the composite z-score in the test on Lefty1 is -1.35; in test [8], -0.0705; in [10], -0.0244; in test [15] it was -0.75; in [16] it was -0.0136; in the test with Torsin-1A (Homo sapiens) [17], -0.382. For the same compound, the values for the composite z-score (with Torsin-1A (Homo sapiens) [18]; in test [19]) were 0.23 and -0.766, respectively. The z-score in test [7] was 2.42; in test [9], -1.28 (inactive); in [11], -1.6 (inactive); in test [12], -0.401 (inactive); in test [13], 0.324 (inactive); in test [14] it was -0.906 (inactive).
As to `CC(C)c1ccc(NN2C(C(O)C(c3ccccc3)c3ccccc3)C=CC3C(=O)N(c4ccccc4)C(=O)C32)cc1` (stereo not given), the composite z-score in test [1] was 0.49; in [2], 1.2; in [3] it was 0.496; in [4], 0.975; in [5], 1.13; in test [6], 0.388. The composite z-score is 0.343 with Lefty1; 0.919 in test [8]; 0.359 in test [10]; 1.3 in test [15]; 0.246 in [16]; 0.792 with Torsin-1A (Homo sapiens) [17]. For the same compound, the composite z-score was 0.936 with Torsin-1A (Homo sapiens) [18] and -0.0266 in test [19]. In addition, the z-score was -1.24 in [7]; -0.78 (inactive) in test [9]; -0.29 (inactive) in [11]; -0.281 (inactive) in [12]; -0.322 (inactive) in [13]; 1.3 (inactive) in test [14].
As to `COCCOC(=O)N1C(=O)[C@@]2(c3cc(C#CC4=CCCCC4)ccc31)[C@H](C(=O)Nc1nc3ccccc3s1)[C@H]1C(=O)O[C@H](c3ccccc3)[C@H](c3ccccc3)N1[C@@H]2c1ccccc1OCCO`, the composite z-score in [1] came to 0.772; in [2], 1.19; in test [3], 2.14; in test [4], 0.766; in [5] it was 1.38; in [6], 0.946. Moreover, the composite z-score in the test on Lefty1 was determined as 1.21; in test [8], 0.845; in [10], 0.697; in test [15], 1.19; in [16] it was 0.973; in the test with Torsin-1A (Homo sapiens) [17] it was 0.0595. Besides, the composite z-score amounted to 0.956 with Torsin-1A (Homo sapiens) [18] and 1.49 in test [19]. The z-score in test [7] is -2.18; in [9], -1.88 (inactive); in [11], -5.66 (inactive); in test [12], -1.29 (inactive); in test [13], -0.878 (inactive); in test [14], -1.09 (inactive).
Consider `[N-]=[N+]=NCc1ccccc1C[C@]1(C(=O)NCC(O)CO)N=C(c2ccc(OCCCO)cc2)O[C@H]1c1ccccc1` (stereo not given in full), for which the composite z-score is 0.375 in [1]; -0.116 in test [2]; -0.294 in [3]; -0.231 in test [4]; 0.263 in [5]; -0.476 in [6]. The composite z-score with Lefty1 was -1.5; in [8], 0.228; in [10] it was 0.185; in [15], 0.236; in test [16], 0.109; in the test with Torsin-1A (Homo sapiens) [17], 0.381. Also, the composite z-score with Torsin-1A (Homo sapiens) [18] was 0.777; in test [19] it was -1.52. Besides, the z-score in [7] is -0.077; in test [9] it was -0.263 (inactive); in [11] it was -3.58 (inactive); in [12] it was 0.55 (inactive); in test [13], 1.87 (inactive); in test [14], -0.621 (inactive).
As for `O=C1NC(=O)C2C1C=CC(C(O)c1ccccc1)N2Nc1ccc(Cl)cc1Cl` (stereo not given), the composite z-score in test [1] amounted to 1.62; in [2] it was 1.16; in test [3], 0.433; in test [4], 0.985; in test [5], 1.28; in [6] it was 0.394. Also, the composite z-score stood at 1.4 with Lefty1; 0.763 in [8]; 0.656 in test [10]; 2.01 in test [15]; 0.225 in test [16]; 1.01 with Torsin-1A (Homo sapiens) [17]. Further, the composite z-score with Torsin-1A (Homo sapiens) [18] was 1.4; in test [19], 1.68. In addition, the z-score was -0.0329 in test [7]; -1.44 (inactive) in [9]; -2.84 (inactive) in test [11]; -1.4 (inactive) in test [12]; 0.429 (inactive) in test [13]; -0.12 (inactive) in test [14].
